From PubChem BioAssay (NCI)
Compounds without any hit were thinned out: in the full panel of roughly 79,000, 15% have a hit. Rule as the data show it: active = growth inhibition above about 70%; inactive = the rest.

Experiments:
[1] = NCI Yeast Anticancer Drug Screen. Data for the rad50 strain (AID 155);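 also: 0% = growth of vehicle-only cultures of the same strain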; details: S. cerevisiae rad50 strain growth inhibition; at 50.0 µM; stronger effect = higher value
Summary of the method: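 Vehicle-treated cultures provide the reference for the growth inhibition reported for compound-exposed, repair-deficient yeast.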

[2] = NCI Yeast Anticancer Drug Screen. Data for the mec2-1 strain (AID 157); details: S. cerevisiae mec2-1 strain, at 50.0 µM, stronger effect = higher value
Summary of the method: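 Strain: mec2-1 (DNA repair/cell cycle alteration). Compound exposure, then growth measured; inhibition expressed relative to vehicle.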

[3] = NCI Yeast Anticancer Drug Screen. Data for the sgs1 mgt1 strain (AID 161);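 also: 0% = growth of cultures given vehicle only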; details: S. cerevisiae sgs1 mgt1 strain, at 50.0 µM, stronger effect = higher value
Summary of the method: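 Test agents were incubated with a DNA-repair-mutant yeast strain. Growth was then read and compared against vehicle-treated controls.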

[4] = NCI Yeast Anticancer Drug Screen. Data for the cln2 rad14 strain (AID 165);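 also: 0% = growth equal to vehicle treated cultures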; details: S. cerevisiae cln2 rad14 strain, at 50.0 µM, stronger effect = higher value
Summary of the method: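 Compounds are applied to the cln2 rad14 yeast strain, and growth is then compared with that of vehicle-treated cultures to give inhibition.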

[5] = NCI Yeast Anticancer Drug Screen. Data for the bub3 strain (AID 167); details: S. cerevisiae bub3 mutant strain, at 50.0 µM, stronger effect = higher value
Summary of the method: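 Mutant yeast screening strain plus compound; vehicle-treated cultures serve as the 0% inhibition reference.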

[6] = NCI Yeast Anticancer Drug Screen. Data for the mlh1 rad18 strain (AID 175); details: S. cerevisiae mlh1 rad18 strain growth inhibition; at 50.0 µM; stronger effect = higher value
Summary of the method: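 Read-out is yeast growth inhibition, calculated against vehicle-only controls. The compound was applied to a strain engineered with DNA damage repair alterations.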

Measured: growth inhibition

COc1ccc(C=O)c(NC(=O)C(C)(C)C)c1
inactive: [1] 37.4% | [2] 23.9% | [3] 9.8% | [4] 1.7% | [5] 23.2% | [6] -13.7%

CCCC1=NCCO1
inactive: [1] -10.9% | [2] -26.6% | [3] -6.65% | [4] 0.45% | [5] -6.95% | [6] -13.7%

O=C(c1ccccc1)C(Br)C(Br)c1ccc([N+](=O)[O-])cc1 (stereo not given)
inactive: [1] 14.7% | [2] 39.9% | [3] 31.4% | [4] 24.2% | [5] -1.9% | [6] 21.6%

O=C(Nc1cccc2ccccc12)OC1CCCC1
inactive: [1] 1.2% | [2] -12.4% | [3] -14.4% | [4] -53.7% | [5] 6.35% | [6] -28.6%

CCOC(OCC)N(C)C
inactive: [1] -14.9% | [2] -5.25% | [3] -3.05% | [4] -4.8% | [5] -5.5% | [6] -26.8%

CCCCCCCCCCCCCCCCCCOCCCCCCCCCCCC
inactive: [1] -34.8% | [2] -15.6% | [3] -20% | [4] -64% | [5] 5.05% | [6] -17.1%

CCCCCCCCCCCC1=c2o[nH]c2=C(c2ccccn2)C(=O)C1=O
inactive: [1] -15.2% | [2] -6.6% | [3] 6.5% | [4] -45.5% | [5] 11.4% | [6] -0.75%

CN(C)CCN(C(=Nc1ccccc1)N1CCCC1)c1ccccc1
inactive: [1] -18.7% | [2] -30.8% | [3] -30.4% | [4] 17.1% | [5] 0.45% | [6] 4.5%

O=C(O)/C(=C\c1ccccc1[N+](=O)[O-])c1ccccc1
inactive: [1] 35.3% | [2] -3.05% | [3] 7.45% | [4] -30.9% | [5] -1.45% | [6] 47.4%

COC1CC(NC(C)=O)C(OC(=O)c2ccccc2)C(CBr)O1 (stereo not given)
inactive: [1] 17.6% | [2] 1.4% | [3] 2.45% | [4] 15.2% | [5] -1.8% | [6] 19.6%

O=c1[nH]c(=O)n(C2CC(O)C(CO)O2)cc1Cl (stereo not given)
inactive: [1] 0.75% | [2] -11.1% | [3] 2.9% | [4] 11.8% | [5] 1.45% | [6] 2.25%

COc1ccc2c(c1)C/C(=C\c1cccc3ccccc13)C2=O
inactive: [1] -51.9% | [2] -19.3% | [3] -0.15% | [4] -23.1% | [5] 28.1% | [6] -0.7%

CCC(/C=C\C(C)C1CCC2C3CC=C4CC(OS(=O)(=O)c5ccc(C)cc5)CCC4(C)C3CCC12C)C(C)C (stereo not given)
inactive: [1] -9.9% | [2] -3.95% | [3] -16.6% | [4] -5.6% | [5] 1.1% | [6] -32.1%

COC(=O)C(Cc1c[nH]c2ccccc12)NC(=O)C(Cc1cnc[nH]1)NC(=O)C1CCC(=O)N1C(=O)OCc1ccccc1 (stereo not given)
inactive: [1] -10.2% | [2] -3.55% | [3] -2% | [4] -2.35% | [5] -1.35% | [6] -5.1%

CC(C)=CCOc1ccc(-c2coc3cc4c(c(O)c3c2=O)C=CC(C)(C)O4)cc1
inactive: [1] 15.7% | [2] 3.1% | [3] 15.9% | [4] 13.3% | [5] 24% | [6] 26.8%

C=C(Cl)Cc1c(O)c2c(c(O)c1CC(=C)Cl)C(=O)c1ccccc1C2=O
inactive: [1] -39.2% | [2] -42.7% | [3] -50% | [4] 1.8% | [5] -18.1% | [6] -33.5%

O=c1[nH]cnc2ncnn12
inactive: [1] 20% | [2] 4.2% | [3] 9.65% | [4] 19.2% | [5] 21% | [6] 16.4%

c1ccc(Cc2ncc(-c3ccccc3)cc2-c2ccccc2)cc1
inactive: [1] -19.4% | [2] -14.8% | [3] 3.1% | [4] 3.65% | [5] 7.3% | [6] 4.2%

O=C1c2sccc2[C@H](NC(=O)C(F)(F)F)[C@@H]1Cl
inactive: [1] 4.5% | [2] 3.45% | [3] 1.1% | [4] 25.1% | [5] 7.25% | [6] 18.6%

COc1ccc(Cl)cc1NC(=O)Oc1ccc2ccccc2c1
inactive: [1] -5.8% | [2] 29.2% | [3] 12.2% | [4] -12.7% | [5] 27.3% | [6] 38.2%

CCOC(=O)c1sc2c(c1OC(=O)c1ccccc1)c(=O)n(-c1ccccc1)c(=S)n2-c1ccccc1
inactive: [1] 21% | [2] 15.9% | [3] 30.1% | [4] 24.9% | [5] 29.2% | [6] 33.7%

CCC1(O)CC2CN(CCc3c([nH]c4ccccc34)C(C(=O)OC)(c3cc4c(cc3OC)N(C)C3C(O)(C(N)=O)C(O)C5(CC)C=CCN6CCC43C65)C2)C1 (stereo not given) (tested in a mixture with another compound)
inactive: [1] -2.3% | [2] -21.1% | [3] -0.35% | [4] 2.7% | [5] 1.05% | [6] 20.7%

CC(C)(C)C([O-])=C1C(=O)c2ccccc2C1=O.CC(C)(C)C([O-])=C1C(=O)c2ccccc2C1=O.CC[O-].CC[O-].[Ti+4]
inactive: [1] 20.1% | [2] 47.1% | [3] 57.4% | [4] 47.3% | [5] 59.2% | [6] 46.2%

Cc1cc(-c2ccc(NC(=O)c3cccc([N+](=O)[O-])c3)c(C)c2)ccc1NC(=O)c1cccc([N+](=O)[O-])c1
inactive: [1] -19.2% | [2] -26.7% | [3] 0.25% | [4] 15.3% | [5] 0.7% | [6] -14.3%

CCCCCCCC/C=C\CCCCCCCCOC(=O)CC(O)C(=O)OCCCCCCCC/C=C\CCCCCCCC (stereo not given)
inactive: [1] -22.6% | [2] -4.05% | [3] -7.5% | [4] -22.9% | [5] -9.8% | [6] -17.2%

CCCCCC/C=N/Nc1ccc([N+](=O)[O-])cc1[N+](=O)[O-]
inactive: [1] 1.65% | [2] -18.9% | [3] -11.2% | [4] -48.2% | [5] -6.95% | [6] -4.9%

CC1=CC(=O)C(O)C2(C)C(CCC3(C)OCCO3)C=C(O[Si](C)(C)C(C)(C)C)CC12 (stereo not given)
inactive: [1] 21.6% | [2] -2.5% | [3] 1.2% | [4] 18.4% | [5] 5.15% | [6] 7%

COC(=N)c1nnn(-c2ccccc2)n1
inactive: [1] -8.6% | [2] -8% | [3] -5.05% | [4] -16.1% | [5] 2.05% | [6] -17.9%

COc1ccc(-n2c(C)nc3c(cnn3C3OC(CO)C(O)C3O)c2=O)cc1 (stereo not given)
inactive: [1] 16.2% | [2] -5.6% | [3] -15.1% | [4] -4.15% | [5] -1.9% | [6] 11.2%

C/C(=N/C(=O)NN)c1ccc(Cl)cc1
inactive: [1] 34.2% | [2] -7.9% | [3] 42.9% | [4] 2.35% | [5] 37.2% | [6] 31.9%

O=C(CCCC(=O)N/N=C/c1ccc(I)cc1)N/N=C\c1ccc(I)cc1
inactive: [1] 29.9% | [2] 9% | [3] 25.2% | [4] 25.1% | [5] -1.05% | [6] 17.7%

O=C1c2ccc3ccccc3c2C(=O)c2ccc3ccccc3c21
inactive: [1] -20.6% | [2] -4.5% | [3] -3.65% | [4] -30.2% | [5] -12.3% | [6] -16.8%

NC1=NS(=O)(=O)Nc2nc(-c3ccc([N+](=O)[O-])o3)[nH]c21
inactive: [1] 50.5% | [2] -8.6% | [3] 26.1% | [4] 23.2% | [5] -2.7% | [6] 50.5%

Cc1ccc(S(=O)(=O)N(Cc2cccc([N+](=O)[O-])c2)c2ccc(C(=O)O)cc2)cc1
inactive: [1] 8.45% | [2] 4.55% | [3] 0.8% | [4] -12.7% | [5] 5.95% | [6] 21.1%

Oc1nc(-c2ccccc2)sc1-c1ccccc1
inactive: [1] -6.05% | [2] 16.9% | [3] -0.5% | [4] -24% | [5] -10.7% | [6] -9.15%

O=C(CCCCC(=O)N1CCOCC1)N1CCOCC1
inactive: [1] -9.3% | [2] -21.9% | [3] -2.45% | [4] -19.6% | [5] 2.1% | [6] -9.4%

Cc1ccccc1OCC(C)OC(N)=O (stereo not given)
inactive: [1] 6.1% | [2] -11.4% | [3] 2.1% | [4] -16.4% | [5] 7% | [6] 6.15%

CN(C)CCCN1CC2C3CCCCC3=C3CCCCC3C2C1 (stereo not given)
inactive: [1] -15.4% | [2] 0.6% | [3] -24.1% | [4] -16.9% | [5] 1.85% | [6] -16.9%

Cc1ccc(S(=O)(=O)NC(C)C(=O)O)cc1 (stereo not given)
inactive: [1] -1.5% | [2] -6.65% | [3] 4.9% | [4] 3.2% | [5] -7.65% | [6] 4.6%

O=C1C=C2CCC[C@H]3OC(=O)C[C@@]23CC1
inactive: [1] 12.4% | [2] 16.2% | [3] 35.3% | [4] 28.4% | [5] -0.95% | [6] 27.4%
